# Shown are actives, neighbours in structure and some others; about 4% of the full set was active somewhere.
# Rv3671c protease – inhibitors of M. tuberculosis serine protease Rv3671c. P9WHR9. AID 2606. hit rate 0.048% among 320,000. inhibition, % at 5.96 µM; in the data active = inhibition above about 38%;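 also: extracellular domain of Rv3671c used as enzyme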
# Mtb bLac sens – beta-lactam sensitization of Mtb H37Rv; M. tuberculosis H37Rv growth with meropenem, percent inhibition; AID 434955; hit rate 0.27% among 330,000; inhibition, % at 25 µM; call rule not given here;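 also: growth measured after seven days incubation then overnight dye step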
# GDH-TPI counter-1 – counter-screen for M. tuberculosis FBA inhibitors: GDH-TPI coupled enzymes. GDH-TPI coupled enzyme counterscreen, NADH absorbance. hit rate 1.2% among 360,000. inhibition, % at 4.8 µM; in the data active = inhibition above about 30%
# Mtb UGM inh – blocks M. tuberculosis UGM enzyme; inhibition, % at 10 µM; purified UGM, fluorescence polarization probe displacement; P9WIQ1; AID 504406; hit rate 0.06% among 320,000; in the data active = inhibition above about 10%, passing the limit was not always enough; inconclusive = no clear call, values can overlap the other calls
# Target sequence (P9WIQ1 whole entry, looked up): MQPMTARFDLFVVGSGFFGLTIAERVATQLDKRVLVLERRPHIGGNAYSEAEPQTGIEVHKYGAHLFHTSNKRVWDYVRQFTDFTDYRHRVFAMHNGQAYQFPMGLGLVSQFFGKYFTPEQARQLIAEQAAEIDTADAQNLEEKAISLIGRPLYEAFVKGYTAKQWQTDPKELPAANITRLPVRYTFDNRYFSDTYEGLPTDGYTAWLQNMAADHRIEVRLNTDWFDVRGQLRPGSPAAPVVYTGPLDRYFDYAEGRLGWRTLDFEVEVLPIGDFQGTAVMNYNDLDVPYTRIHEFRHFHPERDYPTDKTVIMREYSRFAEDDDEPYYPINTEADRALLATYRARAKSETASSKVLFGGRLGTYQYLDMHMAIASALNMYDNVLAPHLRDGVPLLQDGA
# RecA splice inh – Mtb RecA intein splicing inhibition | cell-free RecA intein splicing, fluorescence | inhibition, % (test concentration not listed) | hit rate 0.75% among 290,000; in the data active = inhibition above about 30%; inconclusive = no clear call, values can overlap the other calls
# Mtb FBA inh – inhibitors of M. tuberculosis fructose-bisphosphate aldolase. P9WQA3. inhibition, % at 1 µM. hit rate 2.3% among 360,000. purified M. tuberculosis FBA, fluorescence read-out
# Mtb FBA inh conf – confirmation of M. tuberculosis fructose-bisphosphate aldolase inhibitors. shares compounds with Mtb FBA inh. purified M. tuberculosis FBA, fluorescence read-out. inhibition, % at 1 µM. hit rate 78% among 5,600
# GDH-TPI counter-2 – counter-screen for M. tuberculosis FBA inhibitors: GDH-TPI coupled enzyme inhibition. hit rate 81% among 5,600. shares compounds with Mtb FBA inh. inhibition, % at 1 µM. GDH-TPI coupled enzyme counterscreen, fluorescence; in the data active = inhibition above about 10%
# A number is an active result; – = inactive; ? = inconclusive; · = no result shown; + = active, no number; ! = repeats disagree. Rule as the data show it, unless noted: active = inhibition above about 27%; inactive = the rest.
SMILES,Rv3671c protease,Mtb bLac sens,GDH-TPI counter-1,Mtb UGM inh,RecA splice inh,Mtb FBA inh,Mtb FBA inh conf,GDH-TPI counter-2
CC(=O)NN1C(=O)c2ccccc2NC1c1cccnc1 (configuration not stated),–,–,–,–,–,30.2,77.0,72.2
COc1ccccc1OCCNC(=O)Nc1ccc(Br)cc1,–,–,–,–,–,–,·,·
Cc1cc(C)c(C(=O)/C=C/C=C/c2ccccc2)c(=O)[nH]1,–,–,–,–,–,–,·,·
C=CCn1c(-c2cccs2)nc2ccccc21,–,–,–,–,·,63,150,141
C=CCn1c(SCC(=O)N(CC)C2CCS(=O)(=O)C2)nc2cc(C(=O)O)ccc2c1=O (configuration not stated),–,–,–,–,·,32,111,89
CC(=O)Oc1c(-c2ccc(Br)o2)oc2ccccc2c1=O,–,–,–,–,–,79,47,41
COCCn1c(=NC(=O)c2ccc3c(c2)OCCO3)sc2cc(S(N)(=O)=O)ccc21,–,–,45,–,–,109,76,50
CCOc1ccc2oc(C(=O)NCC(C)(C)CN(C)C)c(C)c2c1,–,–,–,–,–,44,116,86
Cc1cc2c(c(N)n1)c(=O)oc1ccccc12,–,–,–,–,–,40,–,–
COc1ccc(N(S(=O)(=O)c2ccccc2)S(=O)(=O)c2ccccc2)c(N)c1,–,–,–,–,–,–,·,·
Cc1c(-n2c(-c3ccccc3)nc3ccccc3c2=O)c(=O)n(-c2ccccc2)n1C,–,–,–,–,–,–,·,·
Cc1c(O)ccc2c(CN3CCOCC3)cc(=O)oc12,–,–,–,–,–,71.0,46.2,38.2
Cc1c(C)c2c(OCC(=O)NCc3ccncc3)cc3c(c2oc1=O)CCC(C)(C)O3,–,–,–,–,–,31,+,+
NC(=O)c1ccccc1N,–,–,–,–,–,86,78,54
Cc1ccc(C)c(-n2c(SCC(=O)Nc3nnc(C)s3)nnc2-c2ccoc2C)c1,–,–,–,–,–,–,·,·
COc1cccc(-c2nn(C)c3sc(C(=O)NCCCN(C)Cc4ccccc4)cc23)c1,–,–,–,–,–,42.8,111.5,102.7
COc1ccccc1-c1oc2ccccc2c1C#CC1(O)CCCCC1,–,–,–,–,·,–,·,·
CN(Cc1ccncn1)C(=O)CC1C(=O)NCCN1Cc1cccc(Oc2ccccc2)c1 (configuration not stated),–,–,–,–,–,–,·,·
Cc1c(OCC(=O)NCc2cccnc2)ccc2c3c(c(=O)oc12)CCC3,–,?,–,–,–,–,·,·
CCOc1ccc(OCC)c(NC(=O)C2CCCN(S(=O)(=O)c3ccc(C)cc3)C2)c1 (configuration not stated),–,–,–,–,–,–,·,·
O=C1CC(O)(C(F)F)Oc2ccc3ccccc3c21 (configuration not stated),–,–,–,?,–,43.8,31.2,22.0
Cc1ccc2nc(N/N=C/c3ccccc3F)nc(-c3ccccc3)c2c1,–,–,–,·,–,51.6,–,–
CCCOc1ccc(C(=O)OCCN2CCCCC2)c(O)c1,–,–,–,–,–,–,·,·
CCN(CC)CCCNC(=O)c1cc2c(-c3cccc(OC)c3)nn(C)c2s1,–,–,–,–,–,57.7,101.5,87.2
COc1ccc2nc3c(cc2c1)c(NC(=O)C1CCCO1)nn3CC(C)C (configuration not stated),–,–,–,–,–,39,–,–
SMILES,Rv3671c protease,Mtb bLac sens,GDH-TPI counter-1,Mtb UGM inh,RecA splice inh,Mtb FBA inh,Mtb FBA inh conf,GDH-TPI counter-2
CCn1nnnc1SCC(=O)N1CCOCC1,–,–,–,–,–,89,+,+
COc1ccc2sc(-c3ccc(N(C)C)cc3)c(C#Cc3cncn3C)c2c1,–,–,–,–,·,107.7,126.7,102.1
Cc1cc(C)c2[nH]c(=S)cc(C)c2c1,–,?,–,–,–,–,·,·
Nc1cc(Cl)ccc1C(=O)OCC(=O)NC1CCS(=O)(=O)C1 (configuration not stated),–,–,–,–,–,52,170,158
O=C(COc1ccc2c3c(c(=O)oc2c1)CCC3)N1CCCCC1,–,–,–,–,–,–,·,·
N=C(N)n1c(N)nc2ccccc2c1=O,–,–,–,–,–,59,–,11
CCCCC(=O)Nc1ccc(Cl)cn1,–,–,–,–,–,–,·,·
CCCCCCSc1ccc(-c2nc3ccccn3c2NCCCC)cc1,–,–,–,–,–,44.9,+,+
CCN1CCCC1CNC(=O)c1cc2c(-c3cccc(OC)c3)nn(C)c2s1 (configuration not stated),–,–,–,–,–,36.2,100.4,58.7
CCc1cc(=O)oc2cc(C)cc(OC(C)C(=O)NCc3ccccn3)c12 (configuration not stated),–,–,–,–,–,50.3,66.1,48.4
O=C(c1cccn2c(=O)c3cc(Cl)ccc3nc12)N1CCC2(CC1)OCCO2,–,·,–,–,–,34.2,46.1,39.5
N#CCCn1cc(C(N)=O)c(-c2cccs2)n1,–,–,–,–,–,28.6,74.5,62.8
CCN1CCN(Cc2ccc(NC(=O)c3ccc(C)c(NC(=O)c4csc(-c5ccncc5)n4)c3)cc2C(F)(F)F)CC1,–,–,–,–,–,–,·,·
Cc1ccc(CC(=O)OCC(=O)c2ccc[nH]2)cc1C,–,–,–,–,·,–,·,·
CC(=O)NN1C(=O)c2ccccc2NC1c1ccccc1F (configuration not stated),–,–,–,–,–,33.9,81.4,50.9
Cc1nc(NC(=O)c2ccccc2)sc1-c1csc(Nc2cccc(F)c2)n1,–,–,·,–,–,·,·,·
CCC(=O)Nc1c(C#N)c2nc3ccccc3nc2n1C1CCCCC1,–,–,–,–,–,–,·,·
COc1ccc(OC)c(CN2CCC(C(=O)N(C)CCc3ccc(OC)c(OC)c3)CC2)c1,–,–,–,–,–,–,·,·
CCN(CC)CCNc1nc(SC)nc2sc3c(c12)CCN(C)C3,–,–,–,–,–,41,97,75
COCCN1CCn2c(nc3cc(NC(C)=O)ccc32)C1,–,–,–,–,–,29.5,–,–
O=C(Nc1ccc2oc(-c3cccc4ccccc34)nc2c1)c1ncn[nH]1,–,–,36.5,–,–,66.4,35.9,29.1
CCC(CC)C(=O)Nc1ccncc1,–,–,·,–,–,·,·,·
